This passage reports growth inhibition results from PubChem BioAssay (NCI).

The nature of experiment [1]: NCI Yeast Anticancer Drug Screen. Data for the rad50 strain (AID 155).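 Also: 0% = growth of vehicle-only cultures of the same strain.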 The note with it: S. cerevisiae rad50 strain growth inhibition, active compounds read high. The method in brief:
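Yeast carrying a defined DNA repair defect were exposed to test compounds, and growth was compared with vehicle-treated controls to give percent inhibition.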

Experiment [2] can be described thus: NCI Yeast Anticancer Drug Screen. Data for the mec2-1 strain (AID 157). Conditions: S. cerevisiae mec2-1 strain, active compounds read high. The method in brief: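 Test agents were screened against the mec2-1 yeast strain, with defined DNA repair or cell cycle alteration. Growth was scored as inhibition against vehicle-only controls.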
Experiment [3] is described as follows: NCI Yeast Anticancer Drug Screen. Data for the sgs1 mgt1 strain (AID 161).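 Also: 0% = growth of cultures given vehicle only.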 Conditions: S. cerevisiae sgs1 mgt1 strain, active compounds read high. The essentials: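 Inhibition of yeast growth, normalised to vehicle-treated controls, is reported for a strain bearing genetic alterations in DNA damage repair.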
The nature of experiment [4]: NCI Yeast Anticancer Drug Screen. Data for the cln2 rad14 strain (AID 165).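 Also: 0% = growth equal to vehicle treated cultures.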 The note with it: S. cerevisiae cln2 rad14 strain, active compounds read high. The method in brief: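 Growth of compound-exposed yeast (cln2 rad14 genotype) measured and expressed as inhibition relative to vehicle.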
Experiment [5] can be described thus: NCI Yeast Anticancer Drug Screen. Data for the bub3 strain (AID 167). The note with it: S. cerevisiae bub3 mutant strain, active compounds read high. The method in brief:
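Compounds were applied to a genetically altered yeast strain carrying a cell-cycle control defect. Growth inhibition was scored against vehicle-treated controls.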

Experiment [6] can be described thus: NCI Yeast Anticancer Drug Screen. Data for the mlh1 rad18 strain (AID 175). Conditions: S. cerevisiae mlh1 rad18 strain growth inhibition, active compounds read high. The method in brief:
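In this whole-cell yeast screen, a strain with altered DNA damage repair is challenged with compound, and its growth is measured against matched vehicle-treated controls.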

Where [7] appears, read: at 5.0 µM (retest, dose inferred, filed as 0.5).
The mark [8] stands for this setting: at 50.0 µM (retest, dose inferred, filed as 5.0).

Compounds without any hit were thinned out: in the full panel of roughly 79,000, 15% have a hit. Values without a mark were called inactive. Calls of active or inactive are those of the source. Rule as the data show it: active = growth inhibition above about 70%; inactive = the rest.

In the case of `CCNc1nc(C(F)(F)F)nc2nc[nH]c12`, the growth inhibition was 3% in experiment [1] (setting [7]); -5% in experiment [1] (setting [8]); 6.15% in experiment [1] (at 50.0 µM); 1% in experiment [2] (setting [7]); 4% in experiment [2] (setting [8]); -5.75% in experiment [2] (at 50.0 µM). For the same compound, the growth inhibition is -22% in experiment [3] (setting [7]); -5% in experiment [3] (setting [8]); -20.1% in experiment [3] (at 50.0 µM); -5% in experiment [4] (setting [7]); 0% in experiment [4] (setting [8]); 92.7% (active) in experiment [4] (at 50.0 µM). Also, the growth inhibition in experiment [5] (setting [7]) was -4%; in experiment [5] (setting [8]), -4%; in experiment [5] (at 50.0 µM), 3.4%; in experiment [6] (setting [7]), -3%; in experiment [6] (setting [8]), -9%; in experiment [6] (at 50.0 µM), 39.9%.

In the case of `C=C(c1ccc2nc(NC(=O)OC)[nH]c2c1)c1cccs1`, the growth inhibition is -4% in experiment [1] (setting [7]); 47% in experiment [1] (setting [8]); 61.3% in experiment [1] (at 50.0 µM); -7% in experiment [2] (setting [7]); 88% (active) in experiment [2] (setting [8]); 93.2% (active) in experiment [2] (at 50.0 µM). Further, the growth inhibition in experiment [3] (setting [7]) is -4%; in experiment [3] (setting [8]), 72% (active); in experiment [3] (at 50.0 µM), 91.8% (active); in experiment [4] (setting [7]), -9%; in experiment [4] (setting [8]), 18%; in experiment [4] (at 50.0 µM), 41.1%. In addition, the growth inhibition in experiment [5] (setting [7]) was -3%; in experiment [5] (setting [8]), 84% (active); in experiment [5] (at 50.0 µM), 90.5% (active); in experiment [6] (setting [7]), -9%; in experiment [6] (setting [8]), 92% (active); in experiment [6] (at 50.0 µM), 95% (active).

As to `CC(C)(C)C1=NN=C2c3ccccc3C(=O)C21` (configuration not stated), the growth inhibition in experiment [1] (setting [7]) is 0%; in experiment [1] (setting [8]), 57%; in experiment [1] (at 50.0 µM), 68.2%; in experiment [2] (setting [7]), -3%; in experiment [2] (setting [8]), 44%; in experiment [2] (at 50.0 µM) it was 9.45%. The growth inhibition in experiment [3] (setting [7]) was -1%; in experiment [3] (setting [8]) it was 60%; in experiment [3] (at 50.0 µM) it was 53.2%; in experiment [4] (setting [7]), -12%; in experiment [4] (setting [8]), 14%; in experiment [4] (at 50.0 µM) it was 58.9%. In addition, the growth inhibition is 19% in experiment [5] (setting [7]); 87% (active) in experiment [5] (setting [8]); 78.7% (active) in experiment [5] (at 50.0 µM); -3% in experiment [6] (setting [7]); 44% in experiment [6] (setting [8]); 60.7% in experiment [6] (at 50.0 µM).

On to `CCN(CC)CCC(=O)/C=C/c1ccc(Cl)c(Cl)c1`, for which the growth inhibition in experiment [1] (setting [7]) is 10%; in experiment [1] (setting [8]), 97% (active); in experiment [1] (at 50.0 µM), 90% (active); in experiment [2] (setting [7]), 0%; in experiment [2] (setting [8]), 99% (active); in experiment [2] (at 50.0 µM) it was 93.1% (active). The growth inhibition in experiment [3] (setting [7]) is 16%; in experiment [3] (setting [8]) it was 56%; in experiment [3] (at 50.0 µM) it was 92% (active); in experiment [4] (setting [7]), 14%; in experiment [4] (setting [8]), 97% (active); in experiment [4] (at 50.0 µM) it was 90.4% (active). The growth inhibition in experiment [5] (setting [7]) was 10%; in experiment [5] (setting [8]), 98% (active); in experiment [5] (at 50.0 µM), 91.4% (active); in experiment [6] (setting [7]), 37%; in experiment [6] (setting [8]) it was 98% (active); in experiment [6] (at 50.0 µM) it was 89.3% (active).

On to `CCC(C(=O)CCN(C)C)(c1ccccc1)c1ccccc1`, for which the growth inhibition is 67% in experiment [1] (setting [7]); 99% (active) in experiment [1] (setting [8]); 99.5% (active) in experiment [1] (at 50.0 µM); 49% in experiment [2] (setting [7]); 99% (active) in experiment [2] (setting [8]); 99.6% (active) in experiment [2] (at 50.0 µM). Moreover, the growth inhibition is 80% (active) in experiment [3] (setting [7]); 99% (active) in experiment [3] (setting [8]); 99.3% (active) in experiment [3] (at 50.0 µM); 19% in experiment [4] (setting [7]); 99% (active) in experiment [4] (setting [8]); 99.3% (active) in experiment [4] (at 50.0 µM). Also, the growth inhibition is 59% in experiment [5] (setting [7]); 99% (active) in experiment [5] (setting [8]); 99.8% (active) in experiment [5] (at 50.0 µM); 80% (active) in experiment [6] (setting [7]); 99% (active) in experiment [6] (setting [8]); 99.5% (active) in experiment [6] (at 50.0 µM).

Turning to `CCCCCCCCCCCCCCC(O)C[N+](C)(CCO)CCO` (configuration not stated), the growth inhibition in experiment [1] (setting [7]) was 29%; in experiment [1] (setting [8]) it was 98% (active); in experiment [1] (at 50.0 µM) it was 86.6% (active); in experiment [2] (setting [7]) it was 22%; in experiment [2] (setting [8]), 99% (active); in experiment [2] (at 50.0 µM), 87.7% (active). Further, the growth inhibition was 32% in experiment [3] (setting [7]); 99% (active) in experiment [3] (setting [8]); 88.8% (active) in experiment [3] (at 50.0 µM); 10% in experiment [4] (setting [7]); 98% (active) in experiment [4] (setting [8]); 88.3% (active) in experiment [4] (at 50.0 µM). Besides, the growth inhibition is 28% in experiment [5] (setting [7]); 99% (active) in experiment [5] (setting [8]); 86% (active) in experiment [5] (at 50.0 µM); 32% in experiment [6] (setting [7]); 98% (active) in experiment [6] (setting [8]); 88.9% (active) in experiment [6] (at 50.0 µM).

Consider `Cc1c(C(C)(C)C)cc(C(C)(C)C)c(O)c1CN(C)Cc1c(C)c(C(C)(C)C)cc(C(C)(C)C)c1O`, for which the growth inhibition in experiment [1] (setting [7]) was -3%; in experiment [1] (setting [8]), 8%; in experiment [1] (at 50.0 µM) it was 99.5% (active); in experiment [2] (setting [7]) it was -8%; in experiment [2] (setting [8]), 3%; in experiment [2] (at 50.0 µM), 99.3% (active). Besides, the growth inhibition was 3% in experiment [3] (setting [7]); 33% in experiment [3] (setting [8]); 99.6% (active) in experiment [3] (at 50.0 µM); -6% in experiment [4] (setting [7]); -3% in experiment [4] (setting [8]); 99.5% (active) in experiment [4] (at 50.0 µM). Besides, the growth inhibition in experiment [5] (setting [7]) was -3%; in experiment [5] (setting [8]), 13%; in experiment [5] (at 50.0 µM), 99.4% (active); in experiment [6] (setting [7]) it was 4%; in experiment [6] (setting [8]), 17%; in experiment [6] (at 50.0 µM), 99.5% (active).

Turning to `COC(=O)c1nnn(-c2cc(Cl)ccc2Cl)c1C(=O)c1ccc(Cl)c(Cl)c1`, the growth inhibition in experiment [1] (setting [7]) is 12%; in experiment [1] (setting [8]), 98% (active); in experiment [1] (at 50.0 µM), 98.8% (active); in experiment [2] (setting [7]), 4%; in experiment [2] (setting [8]), 98% (active); in experiment [2] (at 50.0 µM), 96.8% (active). The growth inhibition in experiment [3] (setting [7]) is 14%; in experiment [3] (setting [8]) it was 98% (active); in experiment [3] (at 50.0 µM), 99% (active); in experiment [4] (setting [7]) it was 6%; in experiment [4] (setting [8]), 97% (active); in experiment [4] (at 50.0 µM), 95.5% (active). The growth inhibition is 18% in experiment [5] (setting [7]); 99% (active) in experiment [5] (setting [8]); 95.3% (active) in experiment [5] (at 50.0 µM); 17% in experiment [6] (setting [7]); 99% (active) in experiment [6] (setting [8]); 99% (active) in experiment [6] (at 50.0 µM).

For the compound `c1ccc(-c2c[nH]c(-c3ccccc3)c2-c2ccccc2)cc1`, the growth inhibition is 1% in experiment [1] (setting [7]); 90% (active) in experiment [1] (setting [8]); 95.2% (active) in experiment [1] (at 50.0 µM); -13% in experiment [2] (setting [7]); 93% (active) in experiment [2] (setting [8]); 95.1% (active) in experiment [2] (at 50.0 µM). The growth inhibition is -15% in experiment [3] (setting [7]); 94% (active) in experiment [3] (setting [8]); 93.3% (active) in experiment [3] (at 50.0 µM); -4% in experiment [4] (setting [7]); 80% (active) in experiment [4] (setting [8]); 95% (active) in experiment [4] (at 50.0 µM). In addition, the growth inhibition in experiment [5] (setting [7]) is 7%; in experiment [5] (setting [8]), 92% (active); in experiment [5] (at 50.0 µM), 83.4% (active); in experiment [6] (setting [7]) it was 18%; in experiment [6] (setting [8]), 94% (active); in experiment [6] (at 50.0 µM), 96.8% (active).
